Out of some 69,000 compounds screened, about 8,600 (12%) showed an effect of 50% or more. This excerpt belongs to a sample that is enriched for strong results.
System: Plasmodium berghei
Assay: Screen against P. berghei liver stage (PbLuc), transformed with Luciferase, at 10uM
Format: functional, HepG2
Details: tested at 10 uM

Row | SMILES | INHIBITION
1 | CCCNc1nnc(S(=O)(=O)CCOCC)s1 | 5.05%
2 | CNC(=O)[C@H]1C[C@@H]2CN(S(=O)(=O)c3ccc(C)c(F)c3)C[C@@H]2N1C | 0.542%
3 | O=C(c1cnc(NCc2cccnc2)c(Cl)c1)N1CCCCC1 | 56.3%
4 | Cc1nc(C)c(C(C)NCc2c(C(C)C)nn(C)c2N(C)C)s1 (stereo unspecified) | 1.2%
5 | Cc1cccc(-c2cccc(CC3(C(=O)O)CCOCC3)c2)c1 | 13.5%
6 | Cc1ccc(S(=O)(=O)N2CCN(CCCn3ccnc3)CC2)cc1 | 81%
7 | NC(=O)N1CCC2(CCN(C(=O)c3cccnc3)CC2)C1 | 86.5%
8 | COc1cccc2c1CCN(C(=O)NCc1nnc3ccccn13)C2 | -102%
9 | Cn1c(CN2CCN(CC3CCCO3)CC2)nc2ccccc21 (stereo unspecified) | 27.6%
10 | Cc1ccc(N(CCC#N)C(=O)CCc2cccnc2)cc1C | 11.9%
11 | O=C(CN1CCCC(c2ncc[nH]2)C1)NCCCN1CCCCCC1=O (stereo unspecified) | 45.4%
12 | CC(CCc1ccc(O)cc1)NC1CCN(S(C)(=O)=O)CC1 (stereo unspecified) | 55.5%
13 | Fc1ccc(N2CCC3(CC2)CC(OCc2cccnc2)CO3)cc1 (stereo unspecified) | 33.4%
14 | Cc1nc(CNC(=O)c2cc(COc3ccccc3)[nH]n2)n[nH]1 | 15.7%
15 | Cc1cc(C)cc(C(=O)N2CCCN(CC(N)=O)CC2)c1 | 0.348%
16 | CCc1nnc2n1CCN(Cc1nc3c(F)cccc3[nH]1)C2 | 58.1%
17 | COC(=O)c1ccc(C(=O)NCc2nn(C)c3c2COCC3)cc1 | 6%
18 | COc1cccc(OCC2CCCN(C(C)=O)C2)c1 (stereo unspecified) | -20.9%
19 | COCCC(=O)N1CCC2(CCN(Cc3cccc(F)c3)CC2)CC1 | 45.1%
20 | COCC(=O)N1CCCC1c1nccnc1Nc1ncccn1 (stereo unspecified) | 7.05%
21 | CC(C)COCC1CN(Cc2ccoc2)Cc2ncn(C)c21 (stereo unspecified) | 9.51%
22 | CC(C)NC(=O)C(c1ccccc1)N1CCn2c(nnc2C2CC2)C1 (stereo unspecified) | 50.4%
23 | CN(c1ncccc1CNC(=O)c1cscn1)C1CCCCC1 | 26%

Row | SMILES | INHIBITION
24 | NC(=O)c1ccc(-n2ccnc2-c2cccc(O)c2)cc1N1CCCC1 | 63.5%
25 | CCCc1nc(C)c(CNc2nc(C)nc3onc(C)c23)s1 | 81.4%
26 | COc1cccc(N2CCN(C(=O)c3noc4c3CCCC4)CC2)c1 | 12.6%
27 | O=C(NCCC1COc2ccccc2O1)c1ccc(-c2cn[nH]c2)nc1 (stereo unspecified) | 48.9%
28 | O=C(Nc1ccccc1)N1CC(C(=O)N2CCCC2)C2(CCOCC2)C1 (stereo unspecified) | -9.71%
29 | COCCNC(=O)NCc1cc(-c2cccs2)n(C2CCCC2)n1 | 43.9%
30 | O=C(c1ccc(=O)[nH]n1)N1CCCC1C1CCCC1 (stereo unspecified) | 18%
31 | O=C(c1cc(F)cc2[nH]cnc12)N1CCCC1Cn1cccn1 (stereo unspecified) | 39.7%
32 | Cc1noc([C@H]2COC[C@H]3CN(C(=O)Cc4ccccc4F)C[C@H]32)n1 | 12.7%
33 | CC(C)CCC(=O)N1CC[C@@H]2[C@H](CC1)N(S(C)(=O)=O)CCS2(=O)=O | -31.9%
34 | Cc1nc(CN2C[C@@H](NC(=O)C3CCC3)[C@H]3COC[C@H]32)cs1 | -10.5%
35 | O=C(NC[C@H]1OC[C@@H](NC2CCCCC2)[C@@H]1O)Nc1ccccc1 | 26%
36 | CC(=O)N1CCC(c2cnc(-c3c(C)n[nH]c3C)cn2)CC1 | 49.6%
37 | CSC1(CNC(=O)N(C)Cc2ccc(Cl)s2)CCOCC1 | 19.1%
38 | O=C(Nc1nc2c(s1)CN(S(=O)(=O)C1CC1)CC2)C1CC1 | 37.9%
39 | COCCN1C(=O)CCC12CCN(c1ncc(F)cn1)CC2 | 14.1%
40 | CC(=O)N1CCC(n2nccc2-c2cnc(N(C)CCO)nc2)CC1 | 11.5%
41 | c1cnc(C2CCCN2c2cnccn2)cn1 (stereo unspecified) | 42.4%
42 | CC(C)c1nc(C2CCCN2Cc2nccn2CC(F)(F)F)no1 (stereo unspecified) | 26.4%
43 | Cn1nnc2c1CCN(Cc1ccoc1)C2COCc1ccccc1 (stereo unspecified) | -6.39%
44 | CNC(=O)[C@H]1C[C@H]2CN(Cc3ccccc3)C[C@@H]1O2 | 1.7%
45 | CCN(CC)C(=O)[C@@H]1C[C@H](NC(=O)c2ccn(C(C)(C)C)c2)CN1C | 21.7%
46 | Cc1nccnc1C1CCN(C(=O)C(C)C)CC1 | 29.35%

Row | SMILES | INHIBITION
47 | Cc1csc(CNC(=O)N(C)Cc2cnn(C)c2)n1 | 54.4%
48 | Cc1cnc(CN(C)Cc2cc3c(cc2OC(F)F)OCO3)o1 | 60%
49 | Cc1ccc(N2CC[C@H]3OCC[C@@]3(C(=O)N3CCCC3)C2)nn1 | 40.1%
50 | CCN(Cc1ccncc1)CC1(O)CCN(C(=O)c2cccc(C)c2)C1 (stereo unspecified) | -9.32%
51 | CCC(CN1CCCC1)n1cncc1-c1cnn(-c2ccccc2)c1 (stereo unspecified) | 33.95%
52 | CC(C)[C@H]1CN(c2ccncc2)C[C@@H]1NS(=O)(=O)N(C)C | 76.8%
53 | CCC(CC)NC(=O)c1ccc2nnc(C3CCN(C(C)=O)C3)n2c1 (stereo unspecified) | 50.7%
54 | CC(NC(=O)NCCCc1n[nH]c(N)c1C#N)c1ccccc1 (stereo unspecified) | 31%
55 | CCCS(=O)(=O)NCc1nc(C)cc(N2CCCC2)n1 | 56.6%
56 | Fc1cccc(-c2nnn3c2COC(CNc2ncccn2)C3)c1 (stereo unspecified) | 54.4%
57 | COC(=O)CCC(=O)N1CCC2(CN(Cc3cccc(Cl)c3)C2)C1 | 57.9%
58 | COCCN1CCC1c1cc(NC2CCCC2)nc(C)n1 (stereo unspecified) | 4.41%
59 | COCc1noc(CCC(=O)c2ccc3c(c2)OCCO3)n1 | -41.4%
60 | NC(=O)c1ccc(N2CCN(Cc3c(Cl)cncc3Cl)CC2)nc1 | 30.7%
61 | CN(Cc1nc(N2CCCC2)ncc1-c1ccncc1)C(=O)C(C)(C)C | 21.6%
62 | O=C(CN1CCOC(Cn2cncn2)C1)NCc1cccs1 (stereo unspecified) | 34.05%
63 | COc1cc(CN(C)C(=O)NCC(=O)NC(C)C)ccc1SC | 14.3%
64 | CCc1nc(CN2CCCC(NCc3cnc(C)s3)C2)no1 (stereo unspecified) | 15.3%
65 | c1cnnc(N2CCCC2CNc2ncnc3sccc23)c1 (stereo unspecified) | -19.6%
66 | C[C@@H]1C[C@H]2CN(S(=O)(=O)c3ccc(F)cc3)C[C@H]2O1 | 24.8%
67 | Cc1nc(N(C)C)ncc1C(=O)NCCCn1nccc1C1CC1 | 27.5%
68 | COC(=O)c1ccc(C(=O)NCc2ccc(Br)cc2)cn1 | 45.8%
69 | COc1ccccc1CCN[C@@H]1c2ccccc2C2(CCNCC2)[C@H]1O | 88%

Row | SMILES | INHIBITION
70 | COc1ccc(CN2CCN(C(=O)c3ccc(C)n3C)CC2)cc1 | 46.2%
71 | OC(CN1CCOCC1)CN1CCc2c(ncn2C2CC2)C1 (stereo unspecified) | 13.5%
72 | CN(CCO)Cc1nnc(C2CCN(CC3[C@H]4CNC[C@@H]34)CC2)n1C (stereo partly specified) | -3.55%
73 | CC(C)Nc1nc(O)cc(C2CC(=O)N(Cc3ccccc3)C2)n1 (stereo unspecified) | 18.3%
74 | Cn1cc(CN2CCCC3(CCN(C(=O)c4ccccn4)C3)C2)cn1 (stereo unspecified) | 11.3%
75 | O=S(=O)(N1CCCC1)N1CCN(CC2CCCO2)CC1 (stereo unspecified) | 33.4%
76 | CS(=O)(=O)N1CCCN(c2nccn3cnnc23)CC1 | -39.2%
77 | O=C(COCC1CC1)N1CCSCC1 | 64.9%
78 | O=C(c1cncnc1)N1C[C@@H]2CC[C@H](Oc3cccc(F)c3)[C@@H]2C1 | 5.11%
79 | CN1CCC(Cc2noc(CC3CC3)n2)CC1 | 48.8%
80 | CN1CCNC(Cc2ccc(-c3ccccc3)cc2)C1=O (stereo unspecified) | 23.2%
81 | CC(C)CN1CCCC2(CCN(c3ccccn3)C2)C1 (stereo unspecified) | 21.7%
82 | COCc1n[nH]c2c1CN(C(=O)c1ccncc1)C2 | 21.6%
83 | OC(COCc1cccs1)CN1CCc2c(ncn2C2CC2)C1 (stereo unspecified) | 2.97%
84 | O=C(Cc1cc(-c2ccc3c(c2)OCO3)on1)NC1CCCC1 | 14.6%
85 | Cc1nn(C)c(N(C)C)c1CNCCC(=O)NC1CCCCC1 | 49.8%
86 | O=C(NCCN1CCCCC1)c1ccn(-c2ccc(F)cc2)n1 | -2.53%
87 | O=C(O)CSc1nc(-c2ccc3c(c2)CCC3)n[nH]1 | 11.4%
88 | CCC(C)(C)n1nnnc1C(c1cccs1)N1CCc2ccccc2C1 (stereo unspecified) | 51.4%
89 | O=C(O)CC1COCCN1Cc1ccccc1OCCc1ccccc1 (stereo unspecified) | 1.95%
90 | CC(C)(O)CN1CCN(C(=O)COCC2CC2)CC1 | -38.8%
91 | Cc1n[nH]c(CN2CCN(C(=O)C3CCC3)[C@@H]3CS(=O)(=O)C[C@@H]32)n1 | -2.79%
92 | COc1cc(C)c(NC(=O)NCCn2cccc2)cc1OC | 52.2%

Row | SMILES | INHIBITION
93 | Cc1ncccc1Oc1nccnc1C1CCN(C(C)C)CC1 | 40.9%
94 | Cc1nn(C)c(C)c1C(=O)N1CCN(C(=O)CCC2CCCCC2)CC1 | 28.7%
95 | c1coc(CN2CC[C@@H]3O[C@@H](COCC4CCOCC4)CC[C@@H]32)c1 | -30%
96 | Cc1n[nH]c(C)c1CCCN(C)c1cc(N(C)C)ncn1 | 8.51%
97 | CCOc1cccc(NC(=O)c2cnc(C)cn2)n1 | -24.5%
98 | O=C(c1cc(-c2cccs2)cs1)N1CCOCC1 | -132%
99 | Cc1cc(N2CCC(Cc3cnccn3)C2)ncn1 (stereo unspecified) | 2.55%
100 | NC(=O)CN1CCCC1c1csc(Nc2cnccn2)n1 (stereo unspecified) | 51.5%
101 | Cc1nc(CN2CCCC(NCc3sccc3C)C2)no1 (stereo unspecified) | 48.4%
102 | Cc1cccc(C(=O)N2CCn3c(CN4CCN(C)CC4)cnc3C2)n1 | 68.4%
103 | COCC(=O)N[C@H](C(=O)NC(C)c1cccc(C)c1C)C(C)C (stereo partly specified) | 28.7%
104 | CN(C)c1ncccc1CNS(=O)(=O)c1c(F)cccc1F | 11.6%
105 | Cc1ccc(NC2CCN(C(=O)c3ccoc3C)CC2)nn1 | 28.95%
106 | O=C(c1ccncc1)N1CCC2(CC1)CCN(Cc1ccccn1)C2=O | 14.6%
107 | O=C1CC[C@@H]2[C@@H](CCN2C(=O)c2ccsc2)N1Cc1ccncc1 | 63.7%
108 | CN(C(=O)c1cccn1C)C1CCC(NC(=O)OC(C)(C)C)CC1 (stereo unspecified) | 22.3%
109 | O=C(NC1CCN(c2ccc(-c3ccccc3F)nn2)C1)c1ccc[nH]1 (stereo unspecified) | 12.4%
110 | CN(CC(=O)NCc1ccco1)Cc1nc2c(s1)CCCC2 | 40.8%
111 | Cn1cccc1C(=O)N1CCC2(CC1)COC(COc1ccccn1)C2 (stereo unspecified) | -8.19%

Reference: ChEMBL document CHEMBL4513216, “Probing the Open Global Health Chemical Diversity Library for Multistage-Active Starting Points for Next-Generation Antimalarials” (ACS Infect Dis, 2020)
